Screening data (PubChem BioAssay)
HCV inhibitor: HCV inhibition. Huh7.5.1 HCVcc-Cre infection, luciferase reporter, 44 h. Potency, µM (highest dose often 41.8 µM), for inactives: top-dose activity change, negative = inhibition, hits mostly inhibitors. 340,000 tested, 3.4% active
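Whole-lifecycle infectious HCVcc-Cre system; cells 1,000/well, compound then virus (~0.5 moi) added 4 h after plating, 44 h culture. Luciferase read 15 sec following 15 min substrate incubation, room temp.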
Pf growth 48h: P. falciparum growth inhibition at 48 hours (one generation) | P. falciparum luciferase growth in erythrocytes, 48 h | Potency, µM (top dose mostly 28.7 µM), for the others: at the highest dose activity change, negative = inhibition, actives largely listed as inhibitors | 310,000 tested, 5.9% active | AID 504832
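First compound was added to culture medium, then infected red cells at 0.1% parasitemia and 2% hematocrit (final). After incubation at 37 C under 5% CO2, luciferase detection reagent was dispensed and light output recorded.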
Pf growth 96h: P. falciparum growth inhibition at 96 hour, primary screen for plastid delayed-death inhibitors | 320,000 tested, 6.9% active | Potency, µM (series often up to 28.7 µM), for the others: at the highest dose activity change, negative = inhibition, most hits filed as inhibitors | AID 504834 | P. falciparum luciferase reporter growth, 96 h
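Cell-based qHTS: luciferase-tagged P. falciparum in erythrocytes (2% hematocrit, 0.05% parasitemia final) incubated with compounds for 96 hours, 37 C, 5% CO2; luciferase detection reagent then added and luminescence measured.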
AMA1-RON2 inh: AMA1-RON2 (P. falciparum) interaction inhibition; AID 720542; AlphaScreen AMA1-biotinylated RON2 peptide binding; Potency, µM (highest dose often 58.2 µM), inactives show at the highest dose activity change, negative = inhibition, hits mostly inhibitors; 360,000 tested, 0.2% active;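 note: 0% = vehicle wells and -100% = peptide control; nearly all actives have a fitted effect of over 45% in size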
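AMA1 (3D7) with his tag at 25 nM final met compounds first, then biotinylated RON2 peptide at 25 nM; detection used donor plus acceptor beads, 10 µg/mL apiece, read by AlphaScreen after 30 min at room temperature.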
AmpC detergent: AmpC beta-lactamase inhibition with detergent present | AmpC hydrolysis of nitrocefin, absorbance 480 nm, 0.01% Triton | 370,000 tested, 0.041% active | P00811 | Potency, µM (top dose mostly 114 µM), for the others: at the highest dose activity change, negative = inhibition, hits mostly inhibitors;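 note: 0% = no-compound wells and -100% = no-enzyme wells; nearly all actives have a fitted effect of over 25% in size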
Target sequence (P00811 whole entry, looked up): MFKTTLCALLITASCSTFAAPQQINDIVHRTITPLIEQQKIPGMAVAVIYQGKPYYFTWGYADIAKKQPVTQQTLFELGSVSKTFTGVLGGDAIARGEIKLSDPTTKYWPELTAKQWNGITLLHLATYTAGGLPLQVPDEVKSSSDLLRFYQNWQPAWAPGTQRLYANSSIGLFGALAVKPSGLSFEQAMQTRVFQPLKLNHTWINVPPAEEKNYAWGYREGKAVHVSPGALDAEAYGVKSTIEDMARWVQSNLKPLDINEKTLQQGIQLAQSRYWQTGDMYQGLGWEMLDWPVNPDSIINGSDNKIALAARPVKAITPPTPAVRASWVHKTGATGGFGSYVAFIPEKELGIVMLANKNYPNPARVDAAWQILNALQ
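AmpC (5.3 nM in the dispensed reagent) in 20 mM phosphate pH 7.0 with 0.01% (detergent screen) or 0.0001% Triton X-100 was preincubated with compounds for 15 min at room temperature. Nitrocefin was then added from an 800 uM solution, and hydrolysis was followed at 480 nm.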
AmpC inh no detg: inhibitors of E. coli AmpC beta-lactamase without detergent; P00811; AmpC nitrocefin hydrolysis, absorbance 480 nm, 0.0001% Triton; AID 485341; 330,000 tested, 0.52% active; Potency, µM (top dose mostly 57.1 µM), inactives show top-dose activity change, negative = inhibition, usual class: inhibitors;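 note: plate controls were no compound for no effect and no enzyme for full effect; nearly all actives have a fitted effect of over 20% in size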
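AmpC (5.3 nM in the dispensed reagent) in 20 mM phosphate pH 7.0 with 0.01% (detergent screen) or 0.0001% Triton X-100 was preincubated with compounds for 15 min at room temperature. Nitrocefin was then added from an 800 uM solution, and hydrolysis was followed at 480 nm.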
Numbers without * were called inactive; u = inconclusive; x = not tested or not shown; [ ] = remark or other dose. Only some compounds are listed: those with a hit (about 11% of all), similar ones and a draw of the others. Calls come from the whole dose curve; as a rule, active = well fitted curve in the direction sought with a large enough effect; inconclusive = small, poorly fitted or top-dose-only effect, or another doubt; inactive = no such curve, though single readings can be large; an effect the other way counts as inactive or inconclusive. Unless noted, % is set by controls: 0 for no effect and ±100 for the full control effect; potency is the fitted concentration of half-maximal effect.

SMILES | HCV inhibitor | Pf growth 48h | Pf growth 96h | AMA1-RON2 inh | AmpC detergent | AmpC inh no detg
O=C(Nc1cc2ccc(O)cc2oc1=O)c1ccccc1 | x | x | x | x | -7% | x
CCOc1ccc(N(CC(=O)NCc2ccco2)S(=O)(=O)c2ccc(OC)c(OC)c2)cc1 | u | 12µM* | 24% | 0% | -1% | 53%
Cc1cc(C)n(-c2nc3ccccc3nc2N2CCCC2)n1 | -10% | x | -7% | 6% | 0% | -1%
CCOC(=O)C1(CCOc2ccccc2)CCN(Cc2ccc(OC)cc2)CC1 | 13µM* | x | x | -13% | x | x
Cc1ccc2cc(C#N)c(N3CCCN(C(=O)c4cnccn4)CC3)nc2c1 | 24% | -34% | u | -2% | -1% | 63%
Cc1nn(C)cc1C1C(C#N)=C(N)N(c2ccc(F)c([N+](=O)[O-])c2)C2=C1C(=O)CCC2 (stereo unspecified) | 13% | u | 9.3µM* | -3% | 4% | -21%
O=C(Nc1cccc(O)c1)c1cccc(S(=O)(=O)Nc2cccc(O)c2)c1 | -14% | 1% | 1.9µM* | -2% | u | -29%
O=C(NCc1cccs1)c1ccc2c(c1)sc1nc(-c3ccccc3)cn12 | x | x | x | x | -2% | x
Fc1cccc(NC(=S)NCCc2ccccc2)c1 | -20% | 12% | 222% | -15% | -12% | -41%
OCCNCc1cc(Br)ccc1OCc1ccc(Cl)cc1Cl | 11µM* | u | 236% | -1% | 0% | 66%
O=C(CNC(=O)c1ccccc1F)OCc1cc(=O)n2nc(C3CC3)sc2n1 | x | x | x | x | -7% | x
CC(C(=O)N1CCc2ccccc21)N(C)CC(=O)Nc1ccccc1Cl (stereo unspecified) | -21% | u | 17µM* | 23% | 1% | 41%
CN(C)c1ccc(C(=O)N(Cc2ccccc2)Cc2ccccc2)cc1 | -15% | -4% | 15µM* | u | -1% | -6%
COC(=O)c1cc(NC(=O)C2COc3ccccc3O2)cc(C(=O)OC)c1 (stereo unspecified) | u | u | x | 10% | 3% | 0.22µM*
CC1CCN(S(=O)(=O)c2ccc(C(=O)Nc3nnc(-c4ccccn4)o3)cc2)CC1 | -1% | -2% | 124% | 83% | 11% | -1%
O=C(CN1C(=O)COc2ccc(S(=O)(=O)N3CCCCC3)cc21)NCCc1ccc(Cl)cc1 | x | x | x | x | -9% | x
CCOC(=O)C1CCCN(c2c(NCCN(CC)c3ccccc3)c(=O)c2=O)C1 (stereo unspecified) | 1% | 10µM* | -29% | -3% | 3% | 22µM*
CN1[C@@H]2CC[C@H]1CC(OC(=O)C(O)c1ccccc1)C2 (stereo partly specified) | 1% | -10% | 2% | 11% | 0% | -10%
CCCCc1ccc(C2C3=C(CC(C)(C)CC3=O)NC3=C2C(=O)c2ccccc23)cc1 (stereo unspecified) | 13µM* | 13µM* | u | -11% | -24% | u
Cc1ccc(NC(=O)c2cc(S(=O)(=O)N3CCCCC3)c[nH]2)cc1C | -6% | -11% | u | 0% | u | 7.1µM*
COCCn1c(SCc2ccccc2F)nc2c([nH]c3ccccc32)c1=O | x | x | x | x | 2% | x
CCOc1ccc(CN2C(=O)c3ccccc3Sc3ccc(C(=O)NC4CCC(C)CC4)cc32)cc1 (stereo unspecified) | x | x | x | x | 3% | x
O=C(Cn1nc(-c2ccccc2)c2ccccc2c1=O)NN1CCOCC1 | 8% | 15µM* | 0% | 2% | 2% | -3%
CC(C)(C)C(=O)Oc1ccc(S(=O)(=O)Nc2ccccc2C(=O)NCC(=O)O)cc1 | x | -4% | 13µM* | x | x | x
COc1ccc2sc(-c3ccc(N(C)C)cc3)c(C#Cc3cncn3C)c2c1 | 2.5µM* | x | x | u | x | 13%
SMILES | HCV inhibitor | Pf growth 48h | Pf growth 96h | AMA1-RON2 inh | AmpC detergent | AmpC inh no detg
CN1CCN(C(=O)c2cccc(-c3ccc4nncn4c3)c2)CC1 | x | x | x | -4% | x | x
O=[N+]([O-])c1ccc(/C=N/n2cnc3ccccc32)s1 | u | 5.9µM* | u | 7% | -12% | -17%
CCOc1ccc2nc(N/C(N)=N/C(=S)Nc3ccc(C)c(C)c3)nc(C)c2c1 | -19% | 6.6µM* | 6.6µM* | 31% | -9% | -52%
O=C(Nc1ccc(NS(=O)(=O)c2ccccc2)cc1)c1ccc(Cl)cc1 | 28% | -9% | -17% | 3% | -3% | -42%
CO[C@H]1OC2O[C@@]3(C)CC[C@H]4[C@H](C)CC[C@@H]([C@H]1C)[C@@]24OO3 (stereo partly specified) | x | 0.0048µM* | 0.0048µM* | x | x | x
CCCn1c(N)c(C(=O)CSc2nc3ncc(Cl)cc3[nH]2)c(=O)n(C)c1=O | -16% | u | u | 10% | 10% | -18%
N#Cc1ccccc1Cn1c(=O)n(-c2ccc(F)c(Cl)c2)c(=O)c2sccc21 | x | x | x | x | -2% | x
CCOc1cc(CNCCSc2nnnn2-c2ccccc2)cc(Cl)c1OC | x | x | x | x | -1% | x
CCOc1ccc2cc(C#N)c(SCC(=O)N3CCC(C)CC3)nc2c1 | u | 9.3µM* | 29% | -9% | 0% | -3%
Cc1ccc(OC(C)C(=O)N2CCN(CCc3ccncc3)CC2)cc1C (stereo unspecified) | x | x | x | x | -4% | x
Cn1nc(CC(=O)NCc2cccc3ccccc23)c2ccccc2c1=O | u | x | u | 9% | -10% | -10%
CCOC(=O)C1(CCOc2ccccc2)CCN(Cc2cccc(-n3cccn3)c2)CC1 | 13µM* | u | 10µM* | -6% | 8% | 77%
Cc1ccc(-n2c(=O)c3c(C)c(C(=O)N(C)C)sc3n(CC(=O)C(C)(C)C)c2=O)cc1C | x | x | x | x | 8% | x
CCOc1cc(CNCc2cccs2)cc(Br)c1OCC | u | u | u | -4% | u | -14%
Cc1nc2c(C(=O)N3CCOCC3)cnn2c(C)c1Cc1cccc(Cl)c1 | x | u | 7.4µM* | x | -13% | 59%
COc1ccc(S(=O)(=O)N2CCOC23CCN(S(=O)(=O)c2ccc(Cl)cc2)CC3)cc1 | u | 12µM* | u | 15% | -8% | -18%
COc1cc(/C=C(\C#N)c2nc3ccccc3s2)cc([N+](=O)[O-])c1O | 1% | 20% | 9.3µM* | u | -12% | -22%
O=C(OCc1ccc(Br)cc1)c1cc([N+](=O)[O-])ccc1N1CCOCC1 | x | x | x | -28% | x | x
